Assay outcomes deposited in PubChem by several laboratories.
Sampled rows, rich in hits. Any-hit rate of the full collection: about 1.7%.
Rin1 Abl inh – inhibitors of human Rin1-Abl protein interaction. TR-FRET Rin1/Abl binding, biochemical. actives 0.4% (n = 360,000). inhibition, % at 7.35 µM. P00519+Q13671; in the data active means inhibition above about 5%, passing the limit was not always enough
SUMO1 PPI mod – alters human SUMO1 binding to SIM partners; P63165; SUMO1 binding to a labelled peptide, TR-FRET, 1 h; inhibition, % at 20 µM; actives 0.33% (n = 360,000); AID 602429; in the data active means inhibition above about 37%
Neddylation inh – inhibitors of human cullin neddylation | P61081+Q13564 | TR-FRET cullin neddylation, biochemical | inhibition, % at 25 µM | actives 0.58% (n = 360,000); in the data active means inhibition above about 36%
Target sequence (P61081 whole entry, looked up): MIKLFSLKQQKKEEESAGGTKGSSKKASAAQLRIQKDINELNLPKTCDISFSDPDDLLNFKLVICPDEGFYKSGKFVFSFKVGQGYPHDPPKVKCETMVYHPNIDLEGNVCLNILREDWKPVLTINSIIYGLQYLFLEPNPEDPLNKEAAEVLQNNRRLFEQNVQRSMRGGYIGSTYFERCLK
Target sequence (Q13564 whole entry, looked up): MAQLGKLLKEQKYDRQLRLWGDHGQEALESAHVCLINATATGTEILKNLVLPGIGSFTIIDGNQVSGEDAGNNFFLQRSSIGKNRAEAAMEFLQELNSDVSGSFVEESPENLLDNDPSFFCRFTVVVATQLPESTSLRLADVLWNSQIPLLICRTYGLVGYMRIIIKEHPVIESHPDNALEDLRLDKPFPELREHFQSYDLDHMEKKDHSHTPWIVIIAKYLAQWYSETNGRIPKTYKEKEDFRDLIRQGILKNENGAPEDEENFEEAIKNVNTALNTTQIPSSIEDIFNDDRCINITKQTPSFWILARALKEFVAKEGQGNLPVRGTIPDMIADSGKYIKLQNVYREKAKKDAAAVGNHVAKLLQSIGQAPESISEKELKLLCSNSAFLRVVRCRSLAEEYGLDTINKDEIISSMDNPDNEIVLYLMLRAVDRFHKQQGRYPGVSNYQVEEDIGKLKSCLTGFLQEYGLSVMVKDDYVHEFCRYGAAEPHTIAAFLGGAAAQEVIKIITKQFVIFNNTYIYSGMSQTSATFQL
ATG4B inh – ATG4B (human) cysteine protease inhibition; ATG4B cleavage of LC3-PLA2, NBD-HPC fluorescence, 1 h; inhibition, % at 8.33 µM; actives 0.51% (n = 340,000); AID 504462
Neddyl inh conf – cullin neddylation inhibition, confirmation; TR-FRET cullin neddylation biochemical assay; actives 13% (n = 1,800); shares compounds with Neddylation inh; calls only at 25 µM; AID 652217;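 further: neddylation substrate is the cullin 1 ring ligase complex with SKP2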
Numbers without * were called inactive; i = inactive; / = not tested or not shown; + = active, no number. Unless noted, no stated cut-off is given here; in the data, active means inhibition above about 40%; inactive means the rest.

SMILES	Rin1 Abl inh	SUMO1 PPI mod	Neddylation inh	ATG4B inh	Neddyl inh conf
CSc1cnc2c(=O)n(C)c(=O)[nH]c2n1	3	-13	48*	3	/
Cc1cc(Nc2ccccc2)nc(NCc2ccccc2)n1	1	1	19	6	/
COc1cc(CC(=O)N2c3ccccc3N=C(c3ccccc3)C2C(=O)NCc2ccccc2)cc(OC)c1 (centres undefined)	/	-3	10	/	/
COc1ccc(C(CCN2CCOCC2)c2c(OC)cc(OC)c3c(-c4ccccc4)cc(=O)oc23)cc1 (centres undefined)	-3	-7	45*	-1	i
COC(=O)[C@]12CCCCC=C1N(Cc1ccco1)C(=O)[C@H](CC(=O)N1CCC(c3ccccc3)CC1)C2	/	1	-1	/	/
O=C(Nc1ccc2c(c1)OCO2)c1cc(C2CCCN(C(=O)C3CCCCC3)C2)on1 (centres undefined)	0	1	2	/	/
Cc1ccc([C@H]2C[C@@H](O)[C@H](n3cc(-c4ccc(F)cc4)nn3)CN2C(=O)C2CCCCC2)cc1	-1	-3	2	/	/
Cc1cc(=O)oc2c(C)c(OCC(=O)N(C)C)ccc12	-1	7	41*	3	i
CCN(CC)CCCNc1nc2ccccc2c2[nH]c3ccc(OC)cc3c12	1	-77	/	-2	/
FC(F)(F)c1cccc(OCc2nnc3n2CCC3)c1	-4	-5	-2	-14	/
CN(C)C(=O)CCC(=O)N1CCCC(C(=O)c2ccc3c4c(cccc24)CC3)C1 (centres undefined)	1	-12	41*	7	i
O=C(O)c1ccccc1C(=O)c1ccc2oc(=O)[nH]c2c1	0	11	0	2	/
CCN(CC)CCOC(=O)c1cccc2c1-c1ccccc1C2O (centres undefined)	-4	-13	37*	-2	i
COCCOC(=O)C(C#N)c1nc2ccccc2nc1N1CCCC1 (centres undefined)	-4	-6	41*	-3	i
COC(=O)C1=CN(c2ccc3c(c2)OCO3)C(N)=C(C#N)C1c1ccccc1 (centres undefined)	/	-1	14	/	/
NC1=NC(=O)/C(=C/c2c(OS(=O)(=O)c3ccc(Cl)cc3)ccc3ccccc23)S1	2	2	41*	-5	i
Fc1cc(F)c(F)c(SCn2cc(Br)cn2)c1F	-3	-5	11	10	/
O=C(O)c1ccc2c(=O)n3c(nc2c1)/C(=C/c1ccc(Cl)c(Cl)c1)CC3	1	-1	/	5	/
CC1Cn2c(nnc2-c2cc3ccccc3cc2O)S1 (centres undefined)	2	-10	44*	-11	i
O=S1(=O)CC(N2CC=CC2)CN1C1CCCCC1 (centres undefined)	4	8	13	/	/
CNS(=O)(=O)c1cccc(C(=O)OCC(=O)N2CCCC2)c1	1	-2	-10	-3	/
O=C(O)CCCCCN1C(=O)/C(=C/c2cn(-c3ccccc3)nc2-c2cccs2)SC1=S	1	59*	2	0	/
C[C@H]1CN([C@@H](C)CO)C(=O)CCCn2nncc2CO[C@H]1CN(C)C(=O)NC1CCCCC1	2	0	4	/	/
COc1cccc(C(NC(C)=O)c2nc(-c3cccc(C(=O)O)c3)cs2)c1 (centres undefined)	-2	-5	0	/	/
COCCn1cc(C(=O)N2CCCC(C)C2)c2c3ccccc3n(C)c2c1=O (centres undefined)	-2	-3	42*	1	i
SMILES	Rin1 Abl inh	SUMO1 PPI mod	Neddylation inh	ATG4B inh	Neddyl inh conf
O=C(/C=C/c1ccccc1)NC(=S)Nc1ccccc1	2	-1	-2	4	/
Cc1[nH]c(=O)[nH]c(=O)c1NC(=O)c1ccccc1[N+](=O)[O-]	0	-10	-10	/	/
CC(Oc1cc2oc(=O)c3c(c2cc1Cl)CCC3)C(=O)NCc1cccnc1 (centres undefined)	-2	-4	43*	-4	i
Cc1ccc2c(c1)COc1c3ccc(C(=O)NCC4CC4)cc3nn1-2	-3	-27	47*	-6	+
CC(C)NC(=O)N(C)C[C@@H]1OCc2cnnn2CCCC(=O)N([C@@H](C)CO)C[C@H]1C	-1	-2	8	/	/
COc1ccc(N2CCN(C(=O)COC(=O)c3nc(Cl)ccc3Cl)CC2)cc1	-7	-5	3	/	/
O=C(COC(=O)c1cncc(Br)c1)NCc1ccc(F)cc1	-1	0	2	-3	/
Cc1c(-c2nc(-c3ccc(C(F)(F)F)cc3)no2)n(C)oc1=O	5	-10	42*	-5	i
COc1ccc([C@H]2C[C@H](n3cc(COC(=O)c4ccccc4)nn3)[C@@H](O)CN2CC2CCCCC2)cc1	-1	8	-7	/	/
O=C(CSc1nnc(-c2c[nH]c3ccccc23)n1C1CC1)NC1CCS(=O)(=O)C1 (centres undefined)	4	1	-2	/	/
Cc1ccc(-c2nc3s/c(=C\c4ccco4)c(=O)n3n2)cc1	-2	4	-11	3	/
COc1ccc(-c2cc(C(=O)Nc3ccccc3SC)no2)cc1OC	1	-4	42*	-8	i
CCOc1ccc2[nH]c(C(=O)N/N=C/c3ccc(OC)cc3)cc2c1	2	-5	34	-7	/
Cc1ccc(/C=N/NC(=O)C2COc3ccccc3O2)s1 (centres undefined)	-2	-12	-10	3	/
COC(=O)C1=C(C)N=C2SC(C#N)=C(N)N2C1c1ccc(OCc2ccccc2)cc1 (centres undefined)	-2	0	42*	-3	i
COc1ccc(Cl)cc1NC(=O)Cn1nnc(C(=O)NCc2ccc3c(c2)OCO3)c1N	2	-4	69*	-4	i
CC1Cc2ccccc2N1C(=O)c1cc2c(=O)n3ccccc3nc2n1C (centres undefined)	-2	-12	48*	-8	+
COc1ccc2cc(C(=O)C3CCCN(Cc4cnc(N5CCOCC5)s4)C3)ccc2c1 (centres undefined)	2	-13	42*	7	i
CSc1ccc(/C=N/NC(=O)c2ccc(-n3cnnn3)cc2)cc1	5	6	49*	-8	i
CCCc1cc(=O)oc2c(C)c3occ(C)c3cc12	1	-1	40*	-1	i
Cc1ccc(Cl)cc1N1CCN(C(=O)c2cc3c(=O)n(C)c4ccccc4c3n2C)CC1	-1	48*	-12	-1	/
Cc1ccccc1Nc1cc2ccccc2c(=O)[nH]1	16*	21	-10	34	/
Cc1ccc2ccc(C#N)cc2c1O	-10	-7	43*	/	+
CC(C)(C)OC(=O)N(CCc1ccccc1)Cc1ccccc1OCc1ccc(NC(=O)C2CCCC2)cc1	3	5	6	1	/
CC(=O)Nc1ccc(CNc2nc(NC(C)C)nc3ccsc23)cc1	0	0	1	/	/
O=C(CNC(=O)Cc1ccccc1)NCc1cccc(C(F)(F)F)c1	1	-2	-3	3	/
Cc1cc(=O)oc2cc(OCC(O)Cn3ccnc3)ccc12 (centres undefined)	-1	-1	40*	7	i
N#C/C(=C/c1ccccc1[N+](=O)[O-])c1nc(C2CC2)cs1	0	-22	-19	34	/
Cc1ccc(NC(=O)C2C(=O)N(CCO)C3(C)CC2c2ccccc2O3)cc1 (centres undefined)	-1	-2	2	4	/
CN1[C@@H](COCc2ccccc2)C=CS1(=O)=O	-4	-1	2	/	/
